The text below walks through data of PMC4552634, “A New Set of Chemical Starting Points with Plasmodium falciparum Transmission-Blocking Potential for Antimalarial Drug Discovery” (PLoS ONE, 2015).

Structures are written as SMILES. About 3,200 (25%) of roughly 13,000 compounds showed an effect of 50% or more. The list shows a part of the results.

For this assay, the system named is P. falciparum stage V gametocytes. More on the design: BacTiter-Glo ATP luminescence viability of purified stage V gametocytes in 384-well plates, per cent inhibition versus DMSO. The conditions noted are these: 48 h, 5 µM; inhibitor.
A word on the % Inhibition: it is the change of the read-out against control, counted positive when it falls. Consider `C=CCc1cc(Br)ccc1OCCCOc1c(C)nc(N)nc1N` [TCMDC-131366], for which the “% Inhibition” value was -2.875%.

Take `COc1cc(C)nc2ccc(NC(=O)Nc3ccc([N+](=O)[O-])cc3C)cc12` [TCMDC-139395]: the “% Inhibition” value is -13.54%.

As for `CN(C)c1ccc(CN2CCC(CNC(=O)c3cc(-c4cccc(C(F)(F)F)c4)cs3)C2)cc1` (stereo not drawn) [TCMDC-134452], the “% Inhibition” value is listed as 29.06%.

Regarding `NC(N)=NC(=O)Nc1cc(Br)c(Cl)c(C(F)(F)F)c1` [TCMDC-137513], the “% Inhibition” value was -25.86%.

Turning to `CCCCCCCCN1CCN(CCCCCCNc2c3ccccc3nc3ccccc23)CC1` [TCMDC-138015], the “% Inhibition” value was found to be 122.1%.

In the case of `Cc1cc(O)c2c(c1)OC(C)(C)C=C2C1=CCN(Cc2ccccc2)CC1` [TCMDC-131313], the “% Inhibition” value was -37.74%.

On to `Cc1cc(NN=Cc2ccc(Cl)cc2)c2ccccc2n1` [TCMDC-123979], for which the “% Inhibition” value is 12.17%.

For the molecule `[O-][S+]1c2ccccc2Sc2ccccc21` [TCMDC-124300], the “% Inhibition” value amounted to -7.237%.

`Cc1[nH]c(C)c(-c2ccc(OCc3ccc(F)cc3)cc2)c(=O)c1Cl` [TCMDC-132415]: the “% Inhibition” value is recorded as 7.51%.

With `O=C1OC2(CCN(C(=O)c3ccc(-n4cnnn4)cc3)CC2)CN1Cc1ccc(Cl)c(Cl)c1` [TCMDC-136544], the “% Inhibition” value is given as 34.85%.

`O=C(NC1CCN(CC2(c3ccc(Cl)cc3)CCC2)CC1)c1cscn1` [TCMDC-124829]: the “% Inhibition” value is recorded as 62.42%.

Regarding `COc1ccc(CC(=O)Nc2ccc(Nc3nc(C)cc(N4CCCC4)n3)cc2)cc1` [TCMDC-124966], the “% Inhibition” value is recorded as -9.476%.

In the case of `O=C(Nc1ccc([N+](=O)[O-])cc1Cl)c1cc2ccccc2cc1O` [TCMDC-123517], the “% Inhibition” value came out at 12.28%.

`COc1cccc(-c2ccc3c(-c4ccc(F)cc4)cnc(N)c3c2)c1` [TCMDC-134514]: the “% Inhibition” value was 40.73%.

Turning to `CC(C)NCc1ccc(-c2ccc(CN3CCCC(c4ccccc4)C3)cc2)c(C(=O)NC2Cc3ccccc3C2)c1` (stereo not drawn) [TCMDC-134700], the “% Inhibition” value is listed as 9.317%.

With `Cc1ccc(S(=O)(=O)c2nc(S(=O)(=O)c3ccccc3)sc2NCC2CCCO2)cc1` (stereo not drawn) [TCMDC-124749], the “% Inhibition” value is reported as 4.322%.

For `COc1cc2nc(N(C)Cc3cccc(I)c3)nc(N)c2cc1OC` [TCMDC-131898], the “% Inhibition” value is recorded as -39.77%.

`CN1CCN(CCCN(Cc2ccc(-c3ccc(CNCc4ccc5c(c4)OCO5)cc3)cc2)C(=O)CCC2CCCC2)CC1` [TCMDC-140561]: the “% Inhibition” value was determined as 102.2%.

Regarding `OC(CNc1ccnc(Nc2ccc(Cl)cc2)n1)c1ccc(C(F)(F)F)cc1` (stereo not drawn) [TCMDC-136597], the “% Inhibition” value is recorded as -19.72%.

As to `O=C(Nc1ccc(Cn2ncc(N3CCCNCC3)c(Cl)c2=O)cc1)Nc1cc(Cl)cc(Cl)c1` [TCMDC-133326], the “% Inhibition” value stood at -9.301%.

On to `OC(CNCCc1ccccc1)Cn1c2ccc(Cl)cc2c2cc(Cl)ccc21` (stereo not drawn) [TCMDC-124135], for which the “% Inhibition” value is on record as 17.2%.

Turning to `Fc1ccc2[nH]c(-c3ccc(-c4ccc(CNCC5CCCO5)cc4)cc3)nc2c1.O=C(O)C(F)(F)F` (stereo not drawn) [TCMDC-133097], the “% Inhibition” value was 36.17%.

As to `Cc1ccc(Cn2ncc(NC3CCNCC3)c(Cl)c2=O)cc1NC(=O)Nc1ccc(-c2ccccc2)cc1` [TCMDC-141929], the “% Inhibition” value was determined as 95.66%.

Consider `OC(CNCc1ccccc1OCc1ccccc1)c1cccc(Cl)c1` (stereo not drawn) [TCMDC-140563], for which the “% Inhibition” value was -9.137%.

As to `NCC(=O)NC12CC3CC(CC(C3)C1)C2` [TCMDC-131419], the “% Inhibition” value is given as -2.875%.

Take `CN1CCN(c2ccnc3ccc(NC(=O)Nc4cccc5c(-c6ccncc6)cccc45)cc23)CC1` [TCMDC-139252]: the “% Inhibition” value was -0.3523%.

With `CSc1ccccc1NC(=S)NC1CCN(CCCCCNC(=O)/C=C/c2ccc(Cl)c(Cl)c2)CC1` [TCMDC-139391], the “% Inhibition” value turned out to be 14.69%.

For the molecule `Cc1cccc(Cl)c1S(=O)(=O)N1CCCCC(c2ccc(C(F)(F)F)cc2)=N1` [TCMDC-134535], the “% Inhibition” value amounted to 25.02%.

Take `N#Cc1ccc2[nH]cc(CN3CCC4(CC3)CN(CCNCc3ccccc3)C(=O)CO4)c2c1` [TCMDC-136734]: the “% Inhibition” value came to -19.1%.

Turning to `Cc1ccc(CNC(=O)[C@H](Cc2ccccc2)Nc2cc(C)nc(Nc3ccccc3)n2)cc1` [TCMDC-134858], the “% Inhibition” value was 7.065%.

Take `Cc1cc(OCCCN2CCC(NS(=O)(=O)c3ccc(Cl)c(Cl)c3)C2)c2ccccc2n1` (stereo not drawn) [TCMDC-136282]: the “% Inhibition” value was -6.813%.

As to `Cn1ccnc1-c1nc2ccccn2c1NCC(=O)Nc1ccccc1N1CCCCC1` [TCMDC-133801], the “% Inhibition” value is on record as -70.89%.

For `COc1ccc(OCCCN2CCCCC2)cc1S(=O)(=O)c1ccc(OCc2ccc(C(F)(F)F)cc2)cc1` [TCMDC-132410], the “% Inhibition” value is reported as 92.2%.

As for `CCCOc1ccc(C=C(CC(=O)O)c2nc3ccccc3s2)cc1OCC` [TCMDC-125020], the “% Inhibition” value is given as 4.95%.

`COc1ccc(CCN2CCC(NCc3cccc(N(C)C)c3)CC2)cc1` [TCMDC-124991]: the “% Inhibition” value is -14.2%.

For the molecule `Cc1ccccc1Oc1nc2ccccc2nc1SCC(=O)NC(C)C` [TCMDC-124733], the “% Inhibition” value is reported as -10.37%.

Regarding `N#Cc1cccc(-c2ccc(C(=O)Nc3ccc4c(c3)CCN(C3CCC3)CC4)cn2)c1` [TCMDC-135996], the “% Inhibition” value is -32.92%.

As to `FC(F)(F)c1cccnc1N1CCC(Nc2nc3ccc(Cl)cc3[nH]2)CC1` [TCMDC-135644], the “% Inhibition” value is on record as -32.98%.

As to `CCc1cn2c3c(cc(C(=O)N[C@@H](Cc4ccccc4)[C@H](O)CNC4CCCCC4)cc13)N(CC)S(=O)(=O)CC2` [TCMDC-135572], the “% Inhibition” value was 99.29%.

On to `O=C(/C=C/c1ccc(Cl)c(Cl)c1)NCCCCCN1CCC(CCNC(=O)/C=C/c2ccc(Cl)c(Cl)c2)CC1` [TCMDC-139998], for which the “% Inhibition” value came out at 17.18%.

For `Cc1cc(C(=O)Nc2ccc3c(c2)CCN3C2CCN(Cc3ccc(O)cc3)C2)no1` (stereo not drawn) [TCMDC-135078], the “% Inhibition” value stood at -0.5259%.

With `c1cn(CCCNc2ncc(-c3ccsc3)c(-c3nccs3)n2)cn1` [TCMDC-125364], the “% Inhibition” value is on record as 29.61%.

In the case of `N#Cc1ccc(-c2ccc(C(=O)NCCCCN3CC=C(c4ccc5c(c4OCC4CC4)CCCC5)CC3)cc2)cc1` [TCMDC-138756], the “% Inhibition” value was 42.6%.

In the case of `CC(C)NCc1ccc(-c2ccc(NC(=O)c3ccc(Cl)cc3)cc2)cc1` [TCMDC-132586], the “% Inhibition” value turned out to be 47.91%.

With `NC(N)=Nc1nc(-c2cccc(NC(=O)Cc3ccccc3)c2)cs1` [TCMDC-139599], the “% Inhibition” value is given as 13.87%.

In the case of `CN1CCN(c2ccnc3cc4c(cc23)N(C(=O)Nc2ccc3c(c2)CCCC3=O)CC4)CC1` [TCMDC-139372], the “% Inhibition” value is 0.5076%.

For the molecule `COc1ccc(Cn2ccc3c4c(N)nc(N)nc4ccc32)cc1` [TCMDC-139862], the “% Inhibition” value amounted to 105.9%.

For `Cc1cc(CN2CCC(C(=O)Nc3ccc(-c4nc5ccccc5[nH]4)cc3)CC2)oc1C` [TCMDC-124612], the “% Inhibition” value worked out at -34.2%.

Consider `Cc1[nH]c(C)c(-c2ccc(-c3ccccc3F)nc2)c(=O)c1Br` [TCMDC-135926], for which the “% Inhibition” value is recorded as 66.81%.

Consider `c1ccc(-c2ccc3c(Nc4ccc5[nH]ccc5c4)ccnc3c2)nc1` [TCMDC-138200], for which the “% Inhibition” value was 22.33%.

With `CCCCc1nc2nc(N)nc(N)c2cc1CCC` [TCMDC-137499], the “% Inhibition” value is 32.62%.

With `CC[C@H]1CN2CC[C@H]1C[C@H]2[C@H](O)c1cc(N2CCCC(CO)C2)nc2ccc(OC)cc12` (stereo partly drawn) [TCMDC-141417], the “% Inhibition” value is -19.77%.

Consider `COc1ccc(-c2nc(NC(=O)Cc3cccc(OC)c3)sc2C)cc1` [TCMDC-124331], for which the “% Inhibition” value is on record as 95.1%.

With `COc1csc2cc(Br)ccc12` [TCMDC-139000], the “% Inhibition” value worked out at 9.347%.

Regarding `COc1cc2c(cc1OC)CC(NCc1ccc(-c3ccc4nc[nH]c4c3)cc1)C2` [TCMDC-133474], the “% Inhibition” value was 37.11%.

`O=C(Nc1ccc2c(c1)CCC2)N[C@H]1CCN(Cc2ccc(OCCCN3CCCCC3)cc2)C1` [TCMDC-141790]: the “% Inhibition” value was determined as 89.55%.

Take `CCc1ccc(S(=O)(=O)Nc2cccc(CCN3CCC(N4CCCCC4)CC3)c2)cc1` [TCMDC-134077]: the “% Inhibition” value was determined as 77.96%.

Take `Cc1cccc2[nH]c(-c3cccc(-c4ccc(NC(=O)C(C)(C)c5ccccn5)cc4)c3)nc12` [TCMDC-137053]: the “% Inhibition” value was 15.43%.

For the molecule `COc1ccc(N2CCN(c3nc(Nc4ccc(NC(C)=O)cc4)nc(N4CCCC4)n3)CC2)cc1` [TCMDC-123875], the “% Inhibition” value was -17.97%.

With `CN1CCN(Cc2cc3cc(NC(=O)/C=C/c4ccc(Cl)cc4)ccc3s2)CC1` [TCMDC-135631], the “% Inhibition” value was -73.77%.

`CCCCCCCNCCNc1cc(C)nc2ccccc12` [TCMDC-137556]: the “% Inhibition” value is 91.75%.

Consider `CN1CCN(c2ccnc3ccc(NC(=O)Cc4cccc(Cl)c4Cl)cc23)CC1` [TCMDC-139274], for which the “% Inhibition” value is on record as -28.12%.

In the case of `Cc1cc(=O)c(-c2ccc(OCc3ccc(Cl)cc3)cc2)c(C)[nH]1` [TCMDC-137399], the “% Inhibition” value is 24.98%.
